SMILES strings stand for the structures. Hit rate of the full screen: of about 65,000 compounds, about 2,100 (3.2%) showed an effect of 50% or more. The median lay at about -52%. Only a selection was taken, and strong results are over-represented in it overall.

The test system of this experiment is Plasmodium falciparum. The experiment in a line: Screen against P. falciparum Asexual Blood Stage (ABS), at 5uM. The experiment is classed as functional, Dd2. The following applies: tested at 5 uM.
In the case of `CC(C)n1[nH]c(=O)c2c1NC(=O)CSC2c1cccc(OCC(N)=O)c1` (centres undefined), the INHIBITION is recorded as -96.5%. As for `Cc1cc(NCCc2c[nH]cn2)nc(-c2cccnc2)n1`, the figure is -108.15%; as for `O=C(Cc1csc(-c2ccco2)n1)N1CCN(CCO)CC1`, -30.8%; as for `CS(=O)(=O)CCCNCc1c(Cl)cccc1N1CCCC1`, 72%. Next, `O=C(c1cc2ccccc2[nH]c1=O)N1CCC2(CCCNC2)C1` (centres undefined): -49.9%; `c1cncc(CN2CCC3(CCCN(c4nncs4)C3)C2)c1` (centres undefined): -82.9%. As to `Cc1ncc2c(n1)CCCC2NC(=O)c1cnn(Cc2ccccc2)c1` (centres undefined), the INHIBITION was -115%. `CN1C(=O)C2(CCNCC2)c2cc(F)ccc21`: the INHIBITION is -85.9%.

Regarding `COc1cccc([C@H]2CN(C(C)=O)[C@@H]3CCN(Cc4ccsc4)C[C@H]23)c1`, the INHIBITION was 73.9%. Regarding `COc1ccc(N2CCCC3(C2)CN(c2nncs2)CCO3)cc1` (centres undefined), the INHIBITION is given as 88%. `CN1CC[C@H](N(Cc2ccccc2)CC2CC2)C[C@H](O)C1`: the INHIBITION amounted to 80.8%. On to `O=C(N[C@H]1COC[C@@H]1N1CCCC1)c1c[nH]nc1C1CCCCC1`, for which the INHIBITION was -18.2%.

In the case of `Cn1cc(CN2CC[C@]3(C[C@H](OCc4ccccn4)CO3)C2)cn1`, the INHIBITION was -37.1%. `CN1CCN2C(=O)N(C3CCOCC3)C[C@H]2C1`: the INHIBITION is recorded as -99.7%. Next, `CNC(=O)[C@@H]1CN(Cc2ccccc2)C[C@H]1C(=O)c1ccc(F)cc1`: -109%. Regarding `COc1cc(CNC(C)Cn2ccnc2)cc2c1OCCO2` (centres undefined), the INHIBITION is on record as -34%.

For the molecule `CC(c1cn2ncsc2n1)n1cc2[nH]cccc-2c1=O` (centres undefined), the INHIBITION is given as -131%. Next, `COc1cc(CNC(C)Cn2cccn2)cc2c1OCO2` (centres undefined): -32.2%; `CCN1CCN(C)C2(CCN(Cc3cccc(C)n3)CC2)C1=O`: -50.7%. For `COC(=O)C(CO)NC(=O)c1cn(Cc2ccccc2F)nn1` (centres undefined), the INHIBITION is listed as -19.2%.

As for `Cc1cc(CN2C[C@@H]3CCCO[C@@H]3[C@H](Nc3ccccn3)C2)no1`, the INHIBITION was -62.6%. Consider `CCC(CC)(CN)NC(C)c1ccccc1` (centres undefined), for which the INHIBITION came out at 83.4%. As for `Cc1nc(NCC2CC2)nc2c1COCC21CCNC1` (centres undefined), the INHIBITION is on record as -88.5%.

Regarding `O=C(Nc1ccccc1)C1=NOC2(CCCNC2)C1` (centres undefined), the INHIBITION came out at -22.7%. In the case of `Cc1ccc(-n2cnnn2)cc1NCC(=O)Nc1cc(F)ccc1F`, the INHIBITION is given as 72.3%. As for `Cc1cc(C(=O)NCC(=O)N2CCOCC2)nn1C(C)(C)C`, the figure is -113%; as for `Cc1cnn(CC(C)NCc2cccnc2)c1` (centres undefined), -41.2%. Turning to `CC(C)c1ncc(Cl)c(C(=O)N2CCCN3CCCC3C2)n1` (centres undefined), the INHIBITION is on record as -79%. As for `CC(C)NC(=O)NC[C@H]1C[C@@H]2CCN1C[C@@H]2CN(C)c1ccccc1`, the figure is -37.9%.

As for `NCC(=O)N1CCCCC1c1ccc(F)cc1` (centres undefined), the INHIBITION amounted to 85.3%.

For the molecule `CSc1ncc(CN2C[C@@H]3CC[C@H]2CN(C2CCOCC2)C3)cn1`, the INHIBITION came out at -18.2%. On to `O=c1[nH]ccn1CCCN1CC=C(c2cnn(-c3ccccc3)c2)CC1`, for which the INHIBITION is listed as -235%. As to `COc1cccc(CNC(C)C)c1OCc1ccc(C)cc1`, the INHIBITION is 73.7%. Regarding `Fc1cnccc1CN1CCC2(CCNCC2)C1`, the INHIBITION is listed as -66.9%. With `Cc1cccc(CN2CC[C@H]3OCC[C@@]3(C(=O)N3CCCO3)C2)n1`, the INHIBITION is on record as -77.9%. Next, `O=C(CN1C[C@@H]2CC[C@H]1CN(Cc1ccccn1)C2)Nc1ccccc1`: 83.6%.

On to `CCC1CN(CC(=O)NCCN2CCCCC2)c2ccccc2S1` (centres undefined), for which the INHIBITION is 72.3%.

`CO[C@H]1CCN(S(=O)(=O)c2cccnc2)[C@@H]2CN(CC3CC3)C[C@H]12`: the INHIBITION amounted to 31%. Regarding `Cc1ccc2c(n1)N(CC1CC1)CCN(S(=O)(=O)C1CC1)C2`, the INHIBITION is -28.5%.

As to `CCC1CN(C(=O)c2ccc(Cl)cc2O)CCN1C(C)C` (centres undefined), the INHIBITION is listed as 73.3%. `COc1cccc2c(=O)n(C3CCCNC3)cnc12` (centres undefined): the INHIBITION was -35.5%. For `CC(C)N1C(=O)C2(CCN(C)CC2)c2cc(F)ccc21`, the INHIBITION is -10.7%. For `Cc1cc(CN2C[C@@H]3COC[C@]3(c3nnc(C)o3)C2)no1`, the INHIBITION was found to be -26.2%. Regarding `c1ccc(CO[C@@H]2CN(Cc3nccs3)[C@@H]3COC[C@@H]32)nc1`, the INHIBITION was -84.8%.

For `CNC(=O)[C@H]1C[C@H]2OCC[C@H]2N(CC2CC2)C1`, the INHIBITION is -40%. As for `Cc1noc(CN2CC=C(c3cnn(C4CCS(=O)(=O)C4)c3)CC2)n1` (centres undefined), the figure is -15.1%. Take `C1Cc2nc(CCNc3nc(C4CC4)nc4c3CCNCC4)sc2C1`: the INHIBITION is listed as 78.5%. Consider `O=C(Nc1nccs1)C1CCCN1Cc1ccccn1` (centres undefined), for which the INHIBITION is given as 93.7%. Next, `CN1CCN([C@H]2COC[C@@H]3CN(Cc4cccnc4)C[C@@H]32)CC1`: -11.2%. As for `CS(=O)(=O)N1CCOCC2(CN(Cc3ccccn3)CCO2)C1` (centres undefined), the figure is -46.3%.

As for `O=C(c1scc2c1OCCO2)N1CCOC(CCc2ccccc2)C1` (centres undefined), the INHIBITION is on record as 88.7%.

For the molecule `O=C(Nc1ccc(Cl)cn1)c1cncc(C2CCNCC2)n1`, the INHIBITION was determined as 70%. Regarding `C[C@@H]1CN(C(=O)C2CCS(=O)(=O)CC2)CC[C@@]1(O)C1CCOCC1`, the INHIBITION came out at 71.2%. With `c1cnc(N2C[C@H]3CCN(Cc4ccncc4)C[C@H]3C2)nc1`, the INHIBITION is recorded as -82.6%. As for `CCN1CCC(CNCc2cc(C)ccc2OC)C1` (centres undefined), the INHIBITION is given as 82.7%.

On to `c1cc(CN2CCN(Cc3ccon3)C3(CCCCC3)C2)no1`, for which the INHIBITION is -126%. Next, `CCN1C[C@H]2CCN(Cc3ccncc3)C(=O)[C@@H]2C1`: -66.4%; `O=C(C1CC=CC1)N1CCC2(CC1)CNCCO2`: -57.4%. Regarding `O=S1(=O)CCC(n2cc(C3=CCN(CCc4ccccc4)CC3)cn2)C1` (centres undefined), the INHIBITION was -45.5%. Consider `COc1ccc2c(c1)c(C(=O)Nc1nnn[nH]1)cn2C(C)C`, for which the INHIBITION was found to be -11.6%. Consider `COCCN(CCOC)C(=O)c1cn(C(C)(C)C)c2ncccc12`, for which the INHIBITION was -81.6%. Turning to `CCOc1ccc2ccccc2c1CNCC1CCNCC1`, the INHIBITION was 91.6%. For `O=C(c1ccccc1-n1cnnn1)N1CCC2(CC1)OCCO2`, the INHIBITION is listed as -76.9%. Regarding `Cc1nc(C)c(C)c(N2CCC3(CCN(C)C3)C2)n1` (centres undefined), the INHIBITION was found to be 19.5%.

On to `Cc1cccc(CN2C(=O)C[C@@H]3[C@@H]2CCN3Cc2ccsc2)n1`, for which the INHIBITION was -13%. Regarding `CN1CCN(Cc2ccccc2CNC(=O)c2ccc(Cl)cc2F)CC1`, the INHIBITION worked out at 77.2%. For the molecule `CN(C)c1ncc2c(n1)C1(CCN(CC3CC3)C1)COC2` (centres undefined), the INHIBITION was found to be -2.79%. As to `CC[C@H]1CN2CC[C@H]1C[C@@H]2CNC(=O)Nc1cc(OC)cc(OC)c1`, the INHIBITION stood at 63.8%. With `COCCn1cc(C(=O)Nc2nc3c(s2)CCC3)c2ccccc21`, the INHIBITION is -78.7%. Regarding `O=C1CSC(c2ccncc2)c2c[nH]nc2N1` (centres undefined), the INHIBITION was -101%. For `Cc1ncc2c(c1CNC(=O)C1(C)CC1)CCNC2`, the INHIBITION is -29.6%. For `CCN(Cc1cccnc1)CC1CCCO1` (centres undefined), the INHIBITION was -162%. In the case of `COC(=O)C(C)(C)NC(=O)c1cnc(Cc2ccc(F)cc2)s1`, the INHIBITION is 75.4%. With `CC(C)n1[nH]c(=O)c2c1NC(=O)CSC2c1ccc(OCC(N)=O)cc1` (centres undefined), the INHIBITION was -43.5%. `CC(Cn1cccn1)NCc1cccc(C#N)c1` (centres undefined): the INHIBITION is on record as -46.4%. For the molecule `Clc1cc(CN2CCCN3CCCC3C2)c2ncccc2c1` (centres undefined), the INHIBITION is 89.5%.

In the case of `Cc1ccc(CN2CC[C@H]3NC(=O)CC[C@@H]32)o1`, the INHIBITION was determined as -34.6%. On to `C[C@@H]1C[C@@H]2CCN(Cc3ccccn3)C[C@H]2O1`, for which the INHIBITION is -25.2%. For `CC(C)N1CCO[C@H]2CN(C(=O)c3ccccn3)C[C@H]21`, the INHIBITION is given as -46.1%. As to `CCS(=O)(=O)N1CCc2c(CN3CCOCC3)cncc2C1`, the INHIBITION was -10.2%. On to `Cc1noc(C)c1CN1CCCC2(CCN(C(=O)NC3CC3)C2)C1` (centres undefined), for which the INHIBITION is given as -183%. Turning to `CCCN1CCN(C(=O)c2cccc(C)n2)[C@H]2CS(=O)(=O)C[C@H]21`, the INHIBITION was -129%. Take `Cc1nc(CC(=O)N(CCN2CCOCC2)Cc2ccco2)c(C)s1`: the INHIBITION is on record as -135%.

For `O=C1CC2(CCN(Cc3ccccn3)C2)CN1c1cccnc1` (centres undefined), the INHIBITION was -14.1%. Regarding `Cc1ccccc1CC(C)NCc1c(C)nn(C)c1N1CCOCC1` (centres undefined), the INHIBITION was found to be 65.8%. For the molecule `O=C(CN1CCCC(c2ccn[nH]2)C1)Nc1nncs1` (centres undefined), the INHIBITION is on record as 89.1%. Next, `O=C1N(Cc2ccncc2)CCC12CCCNC2` (centres undefined): -59.6%; `CC1COC2(CCN(C(=O)c3ncoc3C(C)C)CC2)O1` (centres undefined): -69.9%; `CC(NCC1CCN(CCO)CC1)c1ccc(F)c(Cl)c1` (centres undefined): 84.1%. Next, `CCC(NCc1cccc(Cl)c1)c1ccccc1OCC(=O)NC` (centres undefined): 82.8%. For the molecule `O[C@@H]1C[C@H]2CN(Cc3ccsc3)[C@@H](Cc3ccccc3)CN2C1`, the INHIBITION was determined as 71.6%. For the molecule `c1ccc(CO[C@@H]2CO[C@@]3(CCN(Cc4ccccn4)C3)C2)nc1`, the INHIBITION is -34.3%. As for `Cc1cc(N2CCN3CCCCC3C2)n2nc(C)c(C)c2n1` (centres undefined), the figure is -76.1%. For `CC(C)N1CCCC(Cc2nccnc2Cl)C1` (centres undefined), the INHIBITION is on record as -59.8%. Next, `Cc1nc(CN2CCN(C(=O)COc3c(C)ccc(C)c3C)CC2)no1`: -66.3%; `c1cc(COC[C@@H]2CCC[C@@]23CNCCO3)ccn1`: 7.1%. Next, `Cc1nnc([C@H]2CC[C@@H]3[C@@H](CCN3Cc3c(C)noc3C)O2)o1`: -1.83%.

As for `Cc1cccc(CN2C[C@H](NS(C)(=O)=O)[C@@H]3OCCC[C@@H]32)n1`, the INHIBITION is -121%.

With `Cc1cnn(CC(C)NCc2ccncc2)c1` (centres undefined), the INHIBITION is recorded as 0.596%. For the molecule `CC(C)(C)c1cn2c(n1)C(CNCc1ccccn1)CCC2` (centres undefined), the INHIBITION came out at 92.9%.

With `Cc1nc[nH]c1CN(Cc1ccccc1)Cc1nccs1`, the INHIBITION came out at 75.7%.

Regarding `O=C1CO[C@H]2CN(Cc3cccnc3)C[C@H]2N1`, the INHIBITION is on record as -119%. Regarding `CC(C)C[C@H](N)COc1cccc(F)c1Oc1ccccc1`, the INHIBITION is recorded as 70.9%. Take `Cc1nc2c(c(NCc3cc4ccccc4s3)n1)CCNCC2`: the INHIBITION is given as 89.2%.
